Laboratory results as given in PubChem BioAssay AID504753 (Sanford-Burnham Center for Chemical Genomics, 2011).
Out of some 2,400 compounds screened, about 820 (34%) were called active. The list is a sample of the results. A number with no mark means an inactive call.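 Rule for the calls: active = inhibition of at least 50% at 20 µM in any single replicate; inactive = the rest.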

Tested on: glucose-6-phosphate dehydrogenase-6-phosphogluconolactonase (PfGluPho), Plasmodium falciparum 3D7
Assay: malaria parasite PfGluPho enzyme inhibition – biochemical, fluorescence intensity, single concentration, confirmation (AID 504753);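 note: 0% = DMSO with substrate and 100% = DMSO lacking glucose-6-phosphate substrate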
Conditions: recombinant PfGluPho, NADPH-diaphorase-resazurin fluorescence; at 20 µM; stronger effect = higher value

Q: How did the inhibition turn out when `O=C1NC(=O)N(c2ccccc2)C(=O)/C1=C/c1ccc([N+](=O)[O-])s1` was run?
A: 64.4% (active)

Q: For `COc1cccc(-c2nc3ccc(N4CCN(C)CC4)cc3[nH]2)c1`, which inhibition is on record?
A: 13.5%

Q: How did the inhibition turn out when `O=C(CSC1c2ccccc2-c2ccccc21)N/N=C/c1ccccc1` was run?
A: 35.3%

Q: With `COC(=O)N(c1ccc(OC)cc1)P1(=S)OCCC(C)O1` (stereo not given) as the compound, how does the inhibition read?
A: 34.3%

Q: For `Cc1cc(C)c2c(c1)NP(=S)(c1ccccc1)N2` (stereo not given), which inhibition is on record?
A: -21%
